Laboratory results reported in PubChem BioAssay (Tox21).
Unmarked numbers belong to inactive results. Inconclusive results are not listed. A call without a number means that no potency is given here. Activity calls are given as the source filed them. Unless noted, calls follow the shape of the full dose curve.

Key:
[1] = Nuclear factor erythroid 2-related factor 2/antioxidant responsive element (Nrf2/ARE) small molecule agonists: qHTS cell viability counter screen in human keratinocytes (AID 1919968; active = well fitted cell-killing curve with a large enough effect in the repeat runs; also: nearly all actives have a fitted effect of over 55% in size)
Procedure, shortened: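 Seed 1,500 KeratinoSens cells per well, then incubate 5 h at 37 C/5% CO2. Add compounds in DMSO and incubate 23 h. Add CellTiter-Fluor, wait 1 h and read fluorescence.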

[2] = Nuclear factor erythroid 2-related factor 2/antioxidant responsive element (Nrf2/ARE) small molecule agonists: luciferase reporter gene qHTS assay in human keratinocytes (AID 1919969); also: nearly all actives have a fitted effect of over 35% in size; also: potency is read from the fitted curve at half-maximal effect
[3] = biological target: Gonadotropin-releasing hormone receptor (Homo sapiens) (UniProt P30968); assay: Human gonadotropin-releasing hormone receptor (GnRHR) small molecule agonists, calcium flux assay in GnRHR-HEK293 cells (AID 1920063); also: nearly all actives have a fitted effect of over 35% in size
Procedure, shortened: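 Cells: HEK293 stably expressing human GnRHR. Steps: overnight (18 h) culture, 1 h calcium dye loading at 37 C, compound addition, kinetic fluorescence read at 480/540 nm. Each compound tested at 15 concentrations in triplicate.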

[4] = G protein-coupled receptor (GPCR) small molecule agonists, calcium flux assay: HEK293 wild type cell line counter screen (AID 1920065)
Procedure, shortened: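 Counter-screen of the Tox21 10K library for non-specific calcium release: dye-loaded cells received compounds in DMSO and were monitored by kinetic fluorescence (480/540 nm, 3 min). Fifteen concentrations, run in triplicate.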

[5] = p53 small molecule agonists, cell-based qHTS assay with human liver microsomes (AID 1963577)
Procedure, shortened: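 Cells carrying a p53-responsive bla reporter were rested 5 h (37 C, 5% CO2) before compound transfer. Human liver microsomes plus NADPH, 0.5 mg/mL final apiece, supplied metabolism during the 16 h 37 C exposure.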

[6] = p53 small molecule agonists, cell-based qHTS assay with rat liver microsomes (AID 1963578)
Procedure, shortened: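 Fluorescence from a beta-lactamase reporter under a p53 response element was measured after cells had been incubated 16 h at 37 C with test compound and rat liver microsomes plus NADPH (0.5 mg/mL final each).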

[7] = p53 small molecule agonists, cell-based qHTS assay with human liver microsomes: qHTS cell viability counter screen (AID 1963579); also: nearly all actives have a fitted effect of over 45% in size
Procedure, shortened: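 Seed p53RE-bla cells at 4,000 per well; incubate 5 h at 37 C; add compound, human liver microsomes and NADPH; incubate 16 h at 37 C; add CellTiter-Glo; after 30 min at room temperature, read luminescence.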

[8] = p53 small molecule agonists, cell-based qHTS assay with rat liver microsomes: qHTS cell viability counter screen (AID 1963580); also: nearly all actives have a fitted effect of over 45% in size
Procedure, shortened: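 HCT-116 p53RE-bla, 4,000 cells/well, 5 h pre-incubation; cpd + rat liver microsomes 0.5 mg/mL + NADPH 0.5 mg/mL (final); 16 h, 37 C; CellTiter-Glo, 30 min RT; luminescence.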

[9] = p53 small molecule agonists, cell-based qHTS assay: qHTS cell viability counter screen (AID 1963581); also: nearly all actives have a fitted effect of over 45% in size
Procedure, shortened: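 Cells: HCT-116 with p53 response element-driven beta-lactamase. Treatment: 16 h, 37 C, compounds in DMSO. Read: CellTiter-Glo luminescence after 30 min RT.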

[10] = p53 small molecule agonists, cell-based qHTS assay (AID 1963582; active = well fitted activation curve with a large enough effect in the signal ratio in the repeat runs, not every such curve was filed as active; the % refers to the signal ratio)
Procedure, shortened: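 Quantitative HTS in p53RE-bla cells: after a 5 h settling period, compounds delivered in DMSO were left on cells for 16 h at 37 C, and reporter induction was measured as fluorescence following 2 h substrate loading.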

[11] = biological target: 5-hydroxytryptamine receptor 2A (Homo sapiens) (UniProt P28223); assay: 5-hydroxytryptamine receptor 2A (HTR2A) small molecule antagonists, cell-based qHTS assay (AID 1963586); also: nearly all actives have a fitted effect of over 45% in size
Procedure, shortened: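 Antagonist-mode intracellular calcium assay: DOI (4 nM) added after 5 min compound pre-incubation at room temperature to dye-loaded HTR2A-CHO cells. Fluorescence followed for 3 min, sampled every second.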

[12] = biological target: 5-hydroxytryptamine receptor 2A (Homo sapiens) (UniProt P28223); assay: 5-hydroxytryptamine receptor 2A (HTR2A) small molecule agonists, cell-based qHTS assay (AID 1963587); also: nearly all actives have a fitted effect of over 30% in size
Procedure, shortened: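 Kinetic calcium-flux fluorescence (2 min, 1 sec intervals) after compound addition in agonist mode. HTR2A-CHO cells were cultured 18 h, then dye-loaded 1 h at 37 C.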

[13] = biological target: Muscarinic acetylcholine receptor M1 (Homo sapiens) (UniProt P11229); assay: Cholinergic receptor muscarinic 1 (CHRM1) small molecule antagonists, cell-based qHTS assay (AID 1963588); also: nearly all actives have a fitted effect of over 40% in size
Procedure, shortened: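 CHRM1-CHO calcium-flux assay, antagonist mode. Cells were seeded 18 h, dye-loaded 1 h at 37 C and given compound for 5 min at RT, then acetylcholine was added at 50nM. FDSS fluorescence was read 3 min; 15 concentrations, three runs.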

[14] = biological target: Muscarinic acetylcholine receptor M1 (Homo sapiens) (UniProt P11229); assay: Cholinergic receptor muscarinic 1 (CHRM1) small molecule agonists, cell-based qHTS assay (AID 1963589); also: nearly all actives have a fitted effect of over 35% in size
Procedure, shortened: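 Agonist-mode qHTS in CHO cells stably carrying human muscarinic M1. Intracellular calcium is tracked by fluorescence every second after compound transfer; each compound runs at 15 concentrations in three independent runs.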

[15] = cAMP Responsive Elements (CRE) small molecule agonists, cell-based qHTS assay (AID 1963590)
Procedure, shortened: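 Agonist mode qHTS in CRE-bla HEK 293T cells: compounds dosed from DMSO for 3 h at 37 C/5% CO2, followed by LiveBLAzer B/G FRET substrate for 2 h at room temperature.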

[16] = cAMP Responsive Elements (CRE) small molecule antagonists, cell-based qHTS assay (AID 1963591; active = well fitted inhibition curve with a large enough effect in the signal ratio in the repeat runs, not every such curve was filed as active; the % refers to the signal ratio)
Procedure, shortened: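 Antagonist mode: test compounds are co-incubated with the adenylyl cyclase activator NKH477 (0.25 uM final) on CRE-bla HEK293T cells for 3 h at 37 °C, followed by LiveBLAzer substrate loading.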

[17] = biological target: Beta-2 adrenergic receptor (Homo sapiens) (UniProt P07550); assay: Adrenergic beta2 receptor (ADRB2) small molecule antagonists, cell-based qHTS assay (AID 1963592); also: series mostly up to about 92 µM; nearly all actives have a fitted effect of over 50% in size
Procedure, shortened: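 Cells (CHO, stable ADRB2 overexpression) incubated 18-20hr at 37C; compounds added from DMSO; agonist mix (1nM isoproterenol, 100uM IBMX, 25uM Ro-20-1724) added; 0.5hr RT; d2-cAMP and anti-cAMP-cryptate added; 1hr RT; 665/615 nm read.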

[18] = biological target: D(2) dopamine receptor (Homo sapiens) (UniProt P14416); assay: Dopamine D2 receptor (DRD2) small molecule agonists, cell-based qHTS assay (AID 1963594); also: nearly all actives have a fitted effect of over 35% in size
Procedure, shortened: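 cAMP accumulation in DRD2-HEK293 cells measured by HTRF after 1 h detection; compounds added 10 min before NKH477 (200nM […]) forskolin-analogue stimulation, 30 min at room temperature, with Ro20-1724 present at 0.1 mM final.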

[19] = biological target: D(2) dopamine receptor (Homo sapiens) (UniProt P14416); assay: Dopamine D2 receptor (DRD2) small molecule antagonists, cell-based qHTS assay (AID 1963595; active = well fitted inhibition curve with a large enough effect in the signal ratio in the repeat runs, with a control signal flat; the % refers to the signal ratio)
Procedure, shortened: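 DRD2-HEK293; 0.1 mM Ro20-1724; cpd 10 min RT; NKH477 200 nM + quinpirole 12 nM, 30 min RT; HTRF cAMP (cAMP-d2/anti-cAMP cryptate), 665/620 nm ratio after 1 h.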

[20] = biological target: Beta-2 adrenergic receptor (Homo sapiens) (UniProt P07550); assay: Adrenergic beta2 receptor (ADRB2) small molecule agonists, cell-based qHTS assay (AID 1963593);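 also: CHO cells stably overexpressing human ADRB2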
Procedure, shortened: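 CHO cells stably over-expressing ADRB2 were plated overnight at 37C, then dosed with compounds plus a stimulation mix containing 100uM IBMX and 25uM Ro-20-1724 for 0.5hr at room temperature. cAMP was measured by HTRF competition, 1hr.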

Beta-2 adrenergic receptor (Homo sapiens), sequence (P07550 whole entry, looked up): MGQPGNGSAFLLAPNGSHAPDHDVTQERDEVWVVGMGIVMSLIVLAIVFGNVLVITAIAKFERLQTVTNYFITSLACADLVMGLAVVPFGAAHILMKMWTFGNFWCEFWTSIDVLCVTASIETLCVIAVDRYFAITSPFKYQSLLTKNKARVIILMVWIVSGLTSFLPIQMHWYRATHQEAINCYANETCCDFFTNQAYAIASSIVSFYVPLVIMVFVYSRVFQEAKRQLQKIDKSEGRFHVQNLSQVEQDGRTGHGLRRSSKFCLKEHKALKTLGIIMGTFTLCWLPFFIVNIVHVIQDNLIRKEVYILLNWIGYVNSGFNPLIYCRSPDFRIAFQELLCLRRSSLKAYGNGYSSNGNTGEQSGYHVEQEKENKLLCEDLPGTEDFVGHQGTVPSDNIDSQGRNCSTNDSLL
5-hydroxytryptamine receptor 2A (Homo sapiens), sequence (P28223 whole entry, looked up): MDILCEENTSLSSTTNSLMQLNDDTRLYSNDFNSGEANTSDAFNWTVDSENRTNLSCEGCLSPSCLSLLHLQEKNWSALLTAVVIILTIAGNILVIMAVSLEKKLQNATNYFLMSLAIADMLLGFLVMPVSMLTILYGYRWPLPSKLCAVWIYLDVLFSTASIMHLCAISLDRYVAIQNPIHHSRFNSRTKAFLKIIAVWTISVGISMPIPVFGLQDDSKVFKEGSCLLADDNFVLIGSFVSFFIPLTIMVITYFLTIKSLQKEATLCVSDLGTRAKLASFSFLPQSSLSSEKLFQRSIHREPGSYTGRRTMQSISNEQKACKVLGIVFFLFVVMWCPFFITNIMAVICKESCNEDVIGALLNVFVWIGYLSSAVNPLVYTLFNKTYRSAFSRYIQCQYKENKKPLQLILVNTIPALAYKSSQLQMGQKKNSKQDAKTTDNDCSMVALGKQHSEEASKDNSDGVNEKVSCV
Gonadotropin-releasing hormone receptor (Homo sapiens), sequence (P30968 whole entry, looked up): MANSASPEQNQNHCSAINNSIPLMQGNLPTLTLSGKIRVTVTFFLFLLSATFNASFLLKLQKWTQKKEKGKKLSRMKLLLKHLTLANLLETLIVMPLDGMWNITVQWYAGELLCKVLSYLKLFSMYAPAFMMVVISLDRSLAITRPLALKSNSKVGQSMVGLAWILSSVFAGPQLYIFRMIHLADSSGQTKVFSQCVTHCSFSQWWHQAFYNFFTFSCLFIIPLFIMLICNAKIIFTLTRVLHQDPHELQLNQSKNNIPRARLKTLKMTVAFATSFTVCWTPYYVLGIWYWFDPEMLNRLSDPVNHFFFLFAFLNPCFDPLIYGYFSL
D(2) dopamine receptor (Homo sapiens), sequence (P14416 whole entry, looked up): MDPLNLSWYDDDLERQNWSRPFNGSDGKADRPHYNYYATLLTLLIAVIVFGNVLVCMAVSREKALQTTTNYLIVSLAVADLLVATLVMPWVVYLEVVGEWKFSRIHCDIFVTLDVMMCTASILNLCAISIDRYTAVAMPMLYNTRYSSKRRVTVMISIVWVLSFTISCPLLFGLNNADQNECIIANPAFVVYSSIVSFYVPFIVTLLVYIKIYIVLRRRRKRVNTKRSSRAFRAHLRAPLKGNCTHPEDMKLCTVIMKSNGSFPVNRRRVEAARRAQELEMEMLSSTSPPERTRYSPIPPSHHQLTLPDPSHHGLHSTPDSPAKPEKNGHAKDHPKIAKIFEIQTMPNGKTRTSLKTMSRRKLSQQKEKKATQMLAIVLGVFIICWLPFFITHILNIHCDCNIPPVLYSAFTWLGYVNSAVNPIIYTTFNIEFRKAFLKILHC
Muscarinic acetylcholine receptor M1 (Homo sapiens), sequence (P11229 whole entry, looked up): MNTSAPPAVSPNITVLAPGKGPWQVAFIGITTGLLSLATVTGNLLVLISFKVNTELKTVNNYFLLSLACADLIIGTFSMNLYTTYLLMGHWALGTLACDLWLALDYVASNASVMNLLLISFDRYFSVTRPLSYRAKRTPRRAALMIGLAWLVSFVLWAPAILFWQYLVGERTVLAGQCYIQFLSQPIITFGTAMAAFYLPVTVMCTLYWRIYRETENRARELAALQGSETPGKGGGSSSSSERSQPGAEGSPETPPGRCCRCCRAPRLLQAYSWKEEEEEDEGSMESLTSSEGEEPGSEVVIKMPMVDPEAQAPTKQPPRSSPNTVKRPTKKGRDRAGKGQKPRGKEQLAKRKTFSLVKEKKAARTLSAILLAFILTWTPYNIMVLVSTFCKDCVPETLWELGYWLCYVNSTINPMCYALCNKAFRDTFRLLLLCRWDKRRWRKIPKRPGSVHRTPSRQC

COc1cc(C(=O)N2CCOCC2)cc(OC)c1OC
Potency [1]: inactive
Potency [2]: inactive
Potency [3]: inactive
Potency [4]: inactive
Potency [5]: inactive
Potency [6]: inactive
Potency [7]: inactive
Potency [8]: inactive
Potency [9]: inactive
Potency [10]: inactive
Potency [11]: inactive
Potency [12]: inactive
Potency [13]: inactive
Potency [14]: inactive
Potency [15]: inactive
Potency [16]: inactive
Potency [17]: inactive
Potency [18]: inactive
Potency [19]: inactive

N[C@@H](CSSC[C@H](N)C(=O)O)C(=O)O
activity change, negative = cytotoxicity [1]: -0.627% [at 0.349 µM]
Potency [2]: 376 nM (active)
activity change [3]: 1.59% [at 0.217 µM, hits give high values]
activation [6]: -1.5% [at 0.249 µM]
activity change, negative = cytotoxicity [8]: -2.37% [at 0.249 µM]
activity change, negative = cytotoxicity [9]: 0.512% [at 0.249 µM]
activation [10]: 2.6% [at 0.249 µM]
activity, negative = inhibition [11]: -6.07% [at 0.233 µM]
activation [12]: 4.74% [at 0.292 µM]
activity, negative = inhibition [13]: 11.3% [at 0.232 µM]
activation [14]: 1.52% [at 0.29 µM]
activation [15]: 0.0077% [at 0.349 µM]
activity change, negative = inhibition [16]: -2.16% [at 0.349 µM]
activity change, negative = inhibition [17]: 8.85% [at 0.349 µM]
activation [20]: -18.9% [at 0.349 µM]
activation [18]: -4.71% [at 0.349 µM]
activity change, negative = inhibition [19]: 5.54% [at 0.348 µM]

CC[N+](C)(C)c1cccc(O)c1
Potency [1]: inactive
Potency [2]: inactive
Potency [3]: inactive
Potency [4]: inactive
Potency [5]: inactive
Potency [6]: inactive
Potency [7]: inactive
Potency [8]: inactive
Potency [9]: inactive
Potency [10]: inactive
Potency [11]: inactive
Potency [12]: inactive
Potency [13]: inactive
Potency [14]: inactive
Potency [15]: inactive
Potency [16]: inactive
Potency [17]: inactive
Potency [20]: inactive
Potency [19]: inactive

CCSC(=O)N(CC(C)C)CC(C)C
Potency [1]: inactive
Potency [2]: inactive
Potency [3]: inactive
Potency [4]: inactive
Potency [5]: inactive
Potency [6]: inactive
Potency [7]: inactive
Potency [8]: inactive
Potency [9]: inactive
Potency [10]: inactive
Potency [11]: inactive
Potency [12]: inactive
Potency [13]: inactive
Potency [14]: inactive
Potency [15]: inactive
Potency [16]: inactive
Potency [17]: inactive
Potency [20]: inactive
Potency [18]: inactive
Potency [19]: inactive

Cc1ccccc1OCC(O)CO (stereo not given)
Potency [1]: inactive
Potency [2]: inactive
Potency [3]: inactive
Potency [4]: inactive
Potency [5]: inactive
Potency [6]: inactive
Potency [7]: inactive
Potency [8]: inactive
Potency [9]: inactive
Potency [10]: inactive
Potency [11]: inactive
Potency [12]: inactive
Potency [13]: inactive
Potency [14]: inactive
Potency [15]: inactive
Potency [16]: inactive
Potency [17]: inactive
Potency [20]: inactive
Potency [18]: inactive
Potency [19]: inactive

CC(=O)N[C@@H](CC(C)C)C(=O)O
Potency [1]: inactive
Potency [2]: inactive
Potency [3]: inactive
Potency [4]: inactive
Potency [5]: inactive
Potency [6]: inactive
Potency [7]: inactive
Potency [8]: inactive
Potency [9]: inactive
Potency [10]: inactive
Potency [11]: inactive
Potency [12]: inactive
Potency [13]: inactive
Potency [14]: inactive
Potency [15]: inactive
Potency [16]: inactive
Potency [17]: inactive
Potency [20]: inactive
Potency [18]: inactive
Potency [19]: inactive

CCCCC(CC)COP(=O)(OCC(CC)CCCC)OCC(CC)CCCC (stereo not given)
Potency [1]: inactive
Potency [2]: inactive
Potency [3]: inactive
Potency [4]: inactive
Potency [5]: inactive
Potency [6]: inactive
Potency [7]: inactive
Potency [8]: inactive
Potency [9]: inactive
Potency [10]: inactive
Potency [11]: inactive
Potency [12]: inactive
Potency [13]: inactive
Potency [14]: inactive
Potency [15]: inactive
Potency [16]: inactive
Potency [17]: inactive
Potency [20]: inactive
Potency [18]: inactive
Potency [19]: inactive
